FBA Mtb inh: Mtb FBA enzyme inhibitors, primary screen, biochemical, fluorescence, strain H37Rv; purified M. tuberculosis FBA, fluorescence read-out; Fructose-bisphosphate aldolase (Mycobacterium tuberculosis (strain ATCC 25618 / H37Rv)), …; inhibition, % at 1 µM; 2.3% of 360,000 active;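 note: 0% = vehicle and 100% = reference inhibitor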
GDH-TPI counter-1: GDH-TPI coupling enzyme inhibitors, primary screen, artefact control for M. tuberculosis FBA inhibitor project, biochemical, absorbance, full deck. GDH-TPI coupled enzyme counterscreen, NADH absorbance. inhibition, % at 4.8 µM. 1.2% of 360,000 active; in the data active = inhibition above about 30%;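 note: 0% = DMSO wells and 100% = wells lacking the enzyme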
Mtb BioA inh: M. tuberculosis BioA enzyme inhibitors, primary screen, biochemical, plate reader, single point, HTS; purified M. tuberculosis BioA enzyme; inhibition, % at 9.99 µM; 0.096% of 360,000 active; in the data active = inhibition above about 40%
FadD28 FP inh: inhibitors of FadD28 bisubstrate probe binding, primary screen, biochemical, fluorescence polarization, single point. Mycobacterium tuberculosis FadD28 fatty-acid-AMP ligase. inhibition, % at 12.5 µM. 0.22% of 360,000 active. AID 588549, 2011; in the data active = inhibition above about 8.5%, passing the limit was not always enough
Rv3671c inh: Rv3671c serine protease inhibitors, primary screen, biochemical, fluorescence polarization, M. tuberculosis H37Rv. AID 2606, 2010. 0.048% of 320,000 active. inhibition, % at 5.96 µM; in the data active = inhibition above about 38%;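 note: extracellular domain of Rv3671c used as enzyme; 0% = enzyme with DMSO and 100% = no enzyme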
Target sequence (P9WHR9 whole entry, looked up, the tested form may be a part): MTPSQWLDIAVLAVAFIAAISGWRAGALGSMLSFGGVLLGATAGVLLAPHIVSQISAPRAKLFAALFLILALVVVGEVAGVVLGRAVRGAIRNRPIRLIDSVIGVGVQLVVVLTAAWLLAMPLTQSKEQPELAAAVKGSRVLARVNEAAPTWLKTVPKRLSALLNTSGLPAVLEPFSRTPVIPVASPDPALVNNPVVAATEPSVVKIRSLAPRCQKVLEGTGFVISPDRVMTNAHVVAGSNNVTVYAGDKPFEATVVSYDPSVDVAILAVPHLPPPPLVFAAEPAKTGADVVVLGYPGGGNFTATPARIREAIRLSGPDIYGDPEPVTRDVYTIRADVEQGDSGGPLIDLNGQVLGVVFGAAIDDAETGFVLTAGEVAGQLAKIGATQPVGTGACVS
Mtb FBA confirm: M. tuberculosis aldolase blockers, biochemical, fluorescence, strain H37Rv, confirmation. AID 651616, 2012. purified M. tuberculosis FBA, fluorescence read-out. inhibition, % at 1 µM. shares compounds with FBA Mtb inh. 78% of 5,600 active;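 note: 0% = vehicle wells and 100% = reference inhibitor wells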
GDH-TPI counter-2: GDH-TPI coupling enzyme inhibitors, artefact control for M. tuberculosis FBA inhibitor project, biochemical, fluorescence, high throughput; AID 652141, 2013; 81% of 5,600 active; inhibition, % at 1 µM; shares compounds with FBA Mtb inh; GDH-TPI coupled enzyme counterscreen; in the data active = inhibition above about 10%
GDH-TPI DR: GDH-TPI coupling enzyme inhibitors, dose response, artefact control for M. tuberculosis FBA inhibitor project, biochemical, fluorescence, IC50; AID 652145, 2013; shares compounds with FBA Mtb inh; GDH-TPI coupled enzyme assay, artifact counterscreen; IC50, µM; 79% of 170 active; call rule not given here
Starred values were filed as active, the others as inactive; nt = not tested or not shown; + = active, no number. This is a sample that favours compounds with a hit; in the whole collection about 3% have one here. Cut-off read from the data, not from the text of the source, unless noted: active = inhibition above about 27%; inactive = the rest.

SMILES	FBA Mtb inh	GDH-TPI counter-1	Mtb BioA inh	FadD28 FP inh	Rv3671c inh	Mtb FBA confirm	GDH-TPI counter-2	others
CN(C)c1ccc(/C=N/N=C(N)N)cc1[N+](=O)[O-]	79.6*	30.0	nt	-2.6	-4.2	197.9*	132.2*
Cc1oc(C(=O)O)cc1COc1ccc2c3c(c(=O)oc2c1)CCC3	38.1*	26.6	3.2	-1.7	1.4	55.3*	44.1*
Cc1ccc2nc(-c3ccccn3)[nH]c2c1	5.1	9.6	0.6	0.0	10.1	nt	nt
Nc1nonc1C(=O)N/N=C/c1ccc(-c2ccc(Cl)c(C(=O)O)c2)o1	-3.2	25.2	nt	-4.6	2.7	nt	nt
O=C(COC(=O)c1ccccc1NCCO)NCCc1ccccc1	77.0*	3.2	nt	0.0	5.2	47.4*	38.2*
COc1ccc(Cn2c(N)c(C(=O)NCc3ccco3)c3nc4ccccc4nc32)cc1OC	2.9	17.5	-3.4	-1.4	-106.1	nt	nt
Cc1[nH]c(=S)c(C#N)c(C)c1Cc1ccccc1	1.5	8.9	12.3	-0.3	3.1	nt	nt
Cc1c(O)ccc2c(CN3CCN(Cc4ccccc4)CC3)cc(=O)oc12	35.9*	4.0	1.9	-1.2	2.0	+	+
O=C(CCc1ccccc1)NNC(=O)Nc1cccc(Cl)c1	4.9	8.8	-4.9	-1.3	5.8	nt	nt
COc1ccc2nc(Cl)cc(Cl)c2c1	0.2	-7.7	-0.5	-3.7	4.7	nt	nt
COc1cccc2c1cc1c(=O)n(CC(=O)N3CCCC3)nc(C)n12	79.7*	-1.7	-1.7	-4.1	nt	8.5	2.3
CS(=O)(=O)N1CCCC(C(=O)Nc2ccc(F)cc2F)C1 (stereo unspecified)	-1.3	6.7	nt	-2.2	4.9	nt	nt
CCOC(=O)c1sc2nc(C)nc(NCc3ccccc3)c2c1C	53.5*	6.7	nt	-0.7	-16.3	-4.3	0.4
Cc1ccc2[nH]c3c(=O)n(N)c(C)nc3c2c1	40.9*	13.9	1.1	-1.9	-30.3	39.4*	26.9*
CCOC(=O)c1nc2cc3n(c(CC(C)C)c-2c1C)CC(C)=C3C	27.4*	5.9	-1.1	-3.6	-9.5	118.5*	88.0*
COc1ccc(C2=Nn3c(nnc3-c3ccccc3)SC2)cc1OC	1.8	13.3	-1.1	-1.4	-2.9	nt	nt
CCc1cc(=O)oc2cc(OCC=C(C)C)ccc12	35.9*	4.4	1.3	-1.8	-4.2	35.0*	30.5*
COc1ccc(NC(=O)Nc2ccc3c(c2)C(=O)N([C@@H](C)CO)C[C@H](C)[C@@H](CN(C)C(=O)Nc2ccc4c(c2)OCO4)OCCCC[C@H](C)O3)cc1	nt	nt	-1.8	nt	nt	nt	nt
C[C@H](CO)N1C[C@H](C)[C@@H](CN(C)Cc2ccncc2)Oc2ccc(NC(=O)Nc3ccc4c(c3)OCO4)cc2CC1=O	nt	nt	8.4	nt	nt	nt	nt
N#C/C(=N\Nc1ccc(F)cc1)C(=O)C1CC1	36.8*	13.0	-0.3	-1.2	6.1	63.3*	58.7*
Nc1c(C(=O)NCCN2CCOCC2)c2nc3ccccc3nc2n1CCc1ccccc1	94.1*	9.2	2.0	-8.0	2.0	45.9*	34.2*
O=c1oc2ccccc2cc1-c1nc(-c2cccs2)cs1	1.2	27.4	-4.1	-0.5	-13.0	nt	nt
CCCC(=O)N1CCC1(C)C(=O)Nc1ccc2nccnc2c1 (stereo unspecified)	43.0*	23.9	-0.1	-2.8	nt	45.4*	23.8*
O=c1[nH]c2cc3c(cc2cc1CN(Cc1cccnc1)Cc1nnnn1Cc1ccco1)OCCO3	34.1*	17.9	0.3	-1.8	-11.6	-1.9	0.0
CNC[C@@H]1Oc2ccc(NC(=O)Nc3cccc4ccccc34)cc2CC(=O)N([C@H](C)CO)C[C@H]1C	nt	nt	0.9	nt	nt	nt	nt
SMILES	FBA Mtb inh	GDH-TPI counter-1	Mtb BioA inh	FadD28 FP inh	Rv3671c inh	Mtb FBA confirm	GDH-TPI counter-2	others
Cc1c(C)c2cc(Cl)c(O)c(CN3CCCCC3)c2oc1=O	nt	nt	nt	nt	-4.2	nt	nt
Cc1ccc(-c2nc3cc(N)ccc3o2)cc1Br	1.1	9.4	0.5	0.3	4.0	nt	nt
O=c1c(-c2ccc(Br)cc2)coc2c(CN3CCCCC3)c(O)ccc12	31.4*	2.1	0.6	nt	nt	6.6	-2.9
O=c1cc(CN2CCN(Cc3ccccc3)CC2)c2ccc(O)c(O)c2o1	5.3	12.0	-0.3	2.7	5.8	nt	nt
COc1ccc(CN(C)C[C@@H]2OCCCC[C@H](C)Oc3ccc(N(C)C)cc3C(=O)N([C@H](C)CO)C[C@@H]2C)cc1	nt	nt	-0.6	nt	nt	nt	nt
O=c1nc2n(CCO)c3ccccc3cc-2c(=O)[nH]1	96.0*	16.1	nt	-2.8	nt	76.9*	56.0*
COc1ccc(CN(C)C[C@H]2Oc3ccc(NC(=O)NC(C)C)cc3C(=O)N([C@@H](C)CO)C[C@@H]2C)cc1	nt	nt	0.6	nt	nt	nt	nt
COCC(=O)Nc1ccc2c(c1)[C@@H]1C[C@H](CC(=O)NCCc3ccccc3)O[C@@H](CO)[C@@H]1O2	nt	nt	-0.7	nt	nt	nt	nt
COc1ccc2c(C)cc(=O)oc2c1	54.7*	18.1	-1.6	-1.0	nt	90.9*	61.1*
NC(=O)c1ccccc1NC(=O)/C=C/C(=O)O	50.4*	-1.2	0.3	-2.5	-6.5	56.6*	48.5*
O=S(=O)(Nc1cccc(-c2cn3c(n2)SCC3)c1)c1cccs1	32.1*	0.0	nt	1.7	-19.0	97.8*	96.3*
CC1=CC(c2ccccc2)n2nc(NC(=O)CCCC(=O)O)nc2N1 (stereo unspecified)	61.7*	-5.2	-0.7	-2.0	-3.9	83.0*	72.8*
CCOC(=O)c1c(-c2ccccc2)cn2c(C)cc(C)nc12	29.7*	6.3	2.6	-2.1	3.5	89.6*	56.4*
Cc1cc(=O)oc2cc(OCC(=O)N3c4ccccc4NC(=O)C3(C)C)ccc12	33.6*	15.1	nt	-5.3	-2.4	107.3*	87.2*
Cc1cc(=O)oc2cc(OCC(=O)N3CCN(C(=O)c4ccco4)CC3)ccc12	27.5*	-0.9	nt	-4.5	3.8	78.5*	67.9*
C/C(=N\Nc1ccc([N+](=O)[O-])cc1[N+](=O)[O-])c1cc2c(ccc3ccccc32)oc1=O	nt	nt	nt	nt	0.9	nt	nt

Screens deposited in PubChem BioAssay by several laboratories.
